# Reference: PMC7819943, “Rice protein-binding microarrays: a tool to detect cis-acting elements near promoter regions in rice”
# Over roughly 39,000 sequences, “fluorescence intensity (a.u.)” has its median near 4,300; the highest 2% begin near 39,000. Only a selection was taken, and the highest values are over-represented in it overall.
# Target: T1, OsSMF1 (Oryza sativa, UniProt Q6ZLB0 1-436)
# T1 sequence: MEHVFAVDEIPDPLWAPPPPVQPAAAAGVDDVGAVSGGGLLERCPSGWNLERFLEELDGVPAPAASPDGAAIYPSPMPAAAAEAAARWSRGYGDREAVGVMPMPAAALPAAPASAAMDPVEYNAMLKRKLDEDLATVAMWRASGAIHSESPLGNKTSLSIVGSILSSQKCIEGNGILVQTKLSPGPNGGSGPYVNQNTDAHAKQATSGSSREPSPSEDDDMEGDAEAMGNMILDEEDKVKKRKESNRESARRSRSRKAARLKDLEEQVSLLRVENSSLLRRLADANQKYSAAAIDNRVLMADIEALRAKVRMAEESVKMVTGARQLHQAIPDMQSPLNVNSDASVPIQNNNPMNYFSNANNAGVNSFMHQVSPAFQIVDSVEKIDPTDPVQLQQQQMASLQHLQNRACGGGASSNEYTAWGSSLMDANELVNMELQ
# Test: protein-binding microarray (RPBM); PBS, 2% BSA, 51.3 ng/ul salmon testes DNA, 50 uM zinc acetate, 200 nM TF, 25 C, 1 h; high values mean tight binding
# Conditions: protein: recombinant; tags: N-terminal polyhistidine and DsRed monomer fusion (pET32a); chain copies: 2; label: CyDye5-dUTP incorporated in the synthesized complementary strand; 3' TTTTT single-stranded linker to array surface; dsDNA, one strand shown
# Procedure, shortened: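 Using Ni–NTA, transcription factors fused N-terminally to polyhistidine and DsRed were purified after expression in E. coli BL21-CodonPlus. These were incubated at 200 nM with a blocked, double-stranded custom Agilent array for 1 h at 25 °C in a buffer containing 50 µM zinc acetate, and the array was washed. The binding signal is per-feature fluorescence intensity (arbitrary units) on an Axon 4000B scanner.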
row,Sequence,binding signal
1,GCGCATTGGCGAGGACTGCGACTATCTGGGAAGCGTGAAGCGGAGTCACCTAGTGCAG,51500 fluorescence intensity (a.u.)
2,CTTCTAGCTGACACCTGTGCGCCGCCGCCTAATTTCAACTCGGAGTCACCTAGTGCAG,3930 fluorescence intensity (a.u.)
3,ATGCTATATAAATGCCACGTTGTGCGAAGACCAAGTCAACCGGAGTCACCTAGTGCAG,3510 fluorescence intensity (a.u.)
4,TCCGTATGAAATAGTGTCTCCGTCAGATTGGGGAAGCGGGCGGAGTCACCTAGTGCAG,3200 fluorescence intensity (a.u.)
5,ACTCCGGTCCAGGAAAATTATTCCTATAGTAATGTAATAACGGAGTCACCTAGTGCAG,42900 fluorescence intensity (a.u.)
6,TAGAAAGTGCCCAATTAGTATAGGTATAGATAGATAGACTCGGAGTCACCTAGTGCAG,51000 fluorescence intensity (a.u.)
7,GATTCAAGGTTGAGAGGACCTAAGATGTCCAATGATGTGTCGGAGTCACCTAGTGCAG,3470 fluorescence intensity (a.u.)
8,CAGAAACCAACCAACACAAGACACCGACCGACGCCGACCACGGAGTCACCTAGTGCAG,8450 fluorescence intensity (a.u.)
9,ATTTGTCTTATGTATATGCTGTATAGGATCTATGGACGCCCGGAGTCACCTAGTGCAG,3520 fluorescence intensity (a.u.)
10,TATAGCAAAGAAAAGTAAAATAAGAGGCATGAGCTCACGCCGGAGTCACCTAGTGCAG,37800 fluorescence intensity (a.u.)
11,CATGCCAGGTCAGTCGGCATCCATGAAGACTGCACTGCACCGGAGTCACCTAGTGCAG,42600 fluorescence intensity (a.u.)
12,CCACAAACCAAACCAACCCAAGATATCCTGATGAACCAAACGGAGTCACCTAGTGCAG,35300 fluorescence intensity (a.u.)
13,TCACGAACTGTGTACCGGATGCCACGTCACACAGTTGTCTCGGAGTCACCTAGTGCAG,41200 fluorescence intensity (a.u.)
14,ACCTGTATTTGTCATTATTTAGTGGACTCTGCTTAGTTCTCGGAGTCACCTAGTGCAG,3390 fluorescence intensity (a.u.)
15,GGTCTTGGTAGCCACCGTGTACGGCCTCTGCGGCATGCAGCGGAGTCACCTAGTGCAG,3770 fluorescence intensity (a.u.)
16,GGCTGACGGCTGGTGAGAAGCCACGTCAGCATTTAATTCCCGGAGTCACCTAGTGCAG,13100 fluorescence intensity (a.u.)
17,CAGAAGCGTCTACATACAATAGGATTGGGGCCTGCAAATCCGGAGTCACCTAGTGCAG,55500 fluorescence intensity (a.u.)
18,TCGATTCATTCGTTCCTTGGGTCGTGTCAGCATGGCCCATCGGAGTCACCTAGTGCAG,11100 fluorescence intensity (a.u.)
19,TTGTCCATCAATGGAGATGATGATGCCATGATCAAATGATCGGAGTCACCTAGTGCAG,3370 fluorescence intensity (a.u.)
20,CCACGAACAGCTACACGTCTCCTTCTCCTTCTTCGATTTCCGGAGTCACCTAGTGCAG,37400 fluorescence intensity (a.u.)
21,CCGGCCACCGCCCTCCCGCCGCACGGGCCACCGGCCACCGCGGAGTCACCTAGTGCAG,3460 fluorescence intensity (a.u.)

row,Sequence,binding signal
1,CGGTTTTAGCTGACGTGGCGCCTACGTGGCAAAGTTGACCCGGAGTCACCTAGTGCAG,44700 fluorescence intensity (a.u.)
2,TGGAGGAAGTCAGTAGGATCCCACGTGTCATACTCACACCCGGAGTCACCTAGTGCAG,22200 fluorescence intensity (a.u.)
3,GTGTGGGGATAAACAGAGGTAGAGACATGTGTCAGATGACCGGAGTCACCTAGTGCAG,3150 fluorescence intensity (a.u.)
4,TGAGAGAGAATTGCATTTTATGACATGCCCATATGATGATCGGAGTCACCTAGTGCAG,17600 fluorescence intensity (a.u.)
5,GGAAGAAGGCCGCCGACGCACAACAGAGGCGGCGGCGGGGCGGAGTCACCTAGTGCAG,3510 fluorescence intensity (a.u.)
6,TTTTCTTCTGTTCGTGTGCGTGCTCGCGCCTTTCTTGCTTCGGAGTCACCTAGTGCAG,4250 fluorescence intensity (a.u.)
7,ATCTGTTAGGTATTTAATTTATTTTCTTTTGCTATGTCAGCGGAGTCACCTAGTGCAG,3880 fluorescence intensity (a.u.)
8,TGTAACTATTCTCGCGACACGTACACACCAACACATAAACCGGAGTCACCTAGTGCAG,4520 fluorescence intensity (a.u.)
9,ACAAACCGAGGAGGAGGAGGAGGGCCCACCAGCCACCACGCGGAGTCACCTAGTGCAG,3310 fluorescence intensity (a.u.)
10,ATTTTCATGCTTAGATGTAGTAACTACACCAACATTACATCGGAGTCACCTAGTGCAG,3310 fluorescence intensity (a.u.)
11,TGCAGGGACGATCTGATGGACAGCTCGGATTCGTCCCACACGGAGTCACCTAGTGCAG,3190 fluorescence intensity (a.u.)
12,GGGTGATTGAATCCTTGTCATCTAGTGTAAGGCATCTTTCCGGAGTCACCTAGTGCAG,4510 fluorescence intensity (a.u.)
13,CATCATGTCCTATCTGAACTGTTACAACCACGACGTAGTACGGAGTCACCTAGTGCAG,3320 fluorescence intensity (a.u.)
14,TTAATTAATTAACGTATGTACTCAGGAATTATATATAATACGGAGTCACCTAGTGCAG,35600 fluorescence intensity (a.u.)
15,CGCATCGCATCTATGACTGGAGAGTGTATCTTTGCTTGCACGGAGTCACCTAGTGCAG,3180 fluorescence intensity (a.u.)
16,CTTGTCGCATCTGAACGTGTCGAGTCACACCTGTGTGTTACGGAGTCACCTAGTGCAG,8330 fluorescence intensity (a.u.)
17,TGCCGCCGCCGTCGTCACCGTCGCCGCCTCCGTGCTCATGCGGAGTCACCTAGTGCAG,6030 fluorescence intensity (a.u.)
18,CATGGTGATGATGGCGGCGGGCGTCCGTCAGCGCCCGCACCGGAGTCACCTAGTGCAG,5860 fluorescence intensity (a.u.)
19,TAAGCTAACCTTGTACTAAGATGTGACACATCCAAGTACACGGAGTCACCTAGTGCAG,3630 fluorescence intensity (a.u.)
20,GTGAGAGAAGCCGCCTTGGATGATGTCAACCATGGTGGCGCGGAGTCACCTAGTGCAG,6930 fluorescence intensity (a.u.)
21,TGGGATGATCAAATGACTGCCACACTGTCATGTTCCTCTGCGGAGTCACCTAGTGCAG,3610 fluorescence intensity (a.u.)
